Test results as given in PubChem BioAssay (EPA / NIEHS).
Inconclusive results are not listed. Some compounds were tested as several samples or in several runs, with calls that do not always agree. Active and inactive are the calls of the source. Rule for the calls: active = hit-call score of the fitted dose curve at least 0.9, where 1 is the maximum; inconclusive = response in the unintended direction; inactive = score below 0.9.

Each molecule was assayed against Nuclear receptor subfamily 1 group I member 2 (Homo sapiens) (UniProt O75469) (assay: ATG_PXR_TRANS: Attagene TRANS-FACTORIAL HepG2 Assay for human Pregnane X Receptor (PXR) (AID 2283008)).
Procedure: ATG_TRANS is a cell-based, multiplexed-readout assay that uses HepG2, a human liver cell line, with measurements taken at 24 hours after chemical dosing in a 24-well plate.ATG_PXR_TRANS is one of 30 assay component(s) measured or calculated from the ATG_TRANS assay. It is designed to make measurements of mRNA induction, a form of inducible reporter, as detected with fluorescence intensity signals by Reverse transcription polymerase chain reaction (RT-PCR) and Capillary electrophoresis technology.Data from the assay component ATG_PXR_TRANS was analyzed into 1 assay endpoint. This assay endpoint, ATG_PXR_TRANS, was analyzed in the positive analysis fitting direction relative to DMSO as the negative control and baseline of activity. Using a type of inducible reporter, measures of mRNA for gain-of-signal activity can be used to understand the reporter gene at the transcription factor-level as they relate to the gene NR1I2. Furthermore, this assay endpoint can be referred to as a primary readout, because this assay has produced multiple assay endpoints where this one serves a reporter gene function. To generalize the intended target to other relatable targets, this assay endpoint is annotated to the nuclear receptor intended target family, where the subfamily is non-steroidal.
Human liver HepG2 cells are transiently transfected with multiple reporter transcription units (MRTUs) in 6-well plates using FuGene 6 reagent (Roche; 3 ml FuGene/1 mg DNA). The MRTU constructs are regulated by a cis-regulating element (promoter). […] A major difference between the CIS and TRANS system is that in CIS activities of endogenous TFs are measured, whereas the TRANS assay evaluates changes in activities of exogenous, chimeric NR-Gal4 proteins. […] At the end of 24 hour incubation, total RNA was isolated using TriZol reagent (Invitrogen). The isolated RNA is then reverse-transcribed using oligo(dT) primer and Mo-MLV reverse transcriptase (Invitrogen) with DNAse I (Ambion) treatment for 30 min. The one-tenth of the produced cDNA was amplified by PCR using Taq DNA polymerase (Invitrogen) and two reporter sequence-specific primers. The PCR products were fluorescently labeled by primer extension with 6-arboxyfluorescein (6-FAM) 5'-labeled reporter sequence-specific primer (2 min at 95 C, 20 s at 68 C and 10 min at 72 C) and these products were digested with 5U of HpaI (New England Biolabs) for 2h at 37 C. The fragments were purified using Qiaquick PCR columns (Qiagen), analyzed on an ABI 3130xL genetic analyzer (Applied Biosystems) with peak positions identified by using a set of X-rhodamine (ROX)-labeled MapMarker1000 molecular weight standards (BioVentures). The raw capillary electrophoresis data was processed using Attagraph software (Attagene).

Chain of Nuclear receptor subfamily 1 group I member 2 (Homo sapiens) (O75469 whole entry, looked up): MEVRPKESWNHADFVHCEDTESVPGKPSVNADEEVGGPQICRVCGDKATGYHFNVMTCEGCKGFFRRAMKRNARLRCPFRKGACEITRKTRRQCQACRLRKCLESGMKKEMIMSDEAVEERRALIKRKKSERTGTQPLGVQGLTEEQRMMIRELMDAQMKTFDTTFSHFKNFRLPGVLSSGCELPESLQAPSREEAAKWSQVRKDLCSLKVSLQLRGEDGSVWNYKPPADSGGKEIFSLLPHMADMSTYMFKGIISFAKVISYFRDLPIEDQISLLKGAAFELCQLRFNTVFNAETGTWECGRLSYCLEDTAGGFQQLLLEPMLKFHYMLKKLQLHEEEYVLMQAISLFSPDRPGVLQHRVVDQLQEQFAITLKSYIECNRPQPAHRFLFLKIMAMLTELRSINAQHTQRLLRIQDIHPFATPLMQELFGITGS

SMILES | outcome | AC50
FC(F)(Br)C(F)(F)C(F)(F)C(F)(F)C(F)(F)C(F)(F)Br | inactive | 
O=C(O)C(F)(F)C(F)(F)C(F)(F)C(F)(F)C(F)(F)C(F)(F)C(F)(F)C(F)(F)Cl | inactive | 50 µM (active)
OC[C@@H](O)[C@@H](O)[C@H](O)[C@@H](O)CO |  | 12.5 µM (active)
O=S(=O)(OCC(F)F)C(F)(F)F | inactive | 
O=C(Cl)C(F)(F)C(F)(F)C(F)(F)C(F)(F)C(F)(F)C(F)(F)C(F)(F)C(F)(F)F |  | 54.5 µM (active)
CCO[Si](CCC(F)(F)C(F)(F)C(F)(F)C(F)(F)C(F)(F)C(F)(F)F)(OCC)OCC | inactive | 
COC(=O)CCC(F)(F)C(F)(F)C(F)(F)C(F)(F)F | inactive | 
CCCCOc1ccc(N)cc1 | inactive | 
FC(F)(F)C(F)(F)C(F)(F)C(F)(F)C(F)(F)C(F)(F)CC1CO1 (stereo not given) | inactive | 
Nc1ccc([N+](=O)[O-])cc1O | inactive | 
[Co] |  | 22.1 µM (active)
FC(F)(I)C(F)(F)C(F)(F)C(F)(F)I | inactive | 
C=C(C)C(=O)OCCC(F)(F)C(F)(F)C(F)(F)C(F)(F)C(F)(C(F)(F)F)C(F)(F)F | inactive | 
O=C(O)C=C(C(F)(F)F)C(F)(F)F | inactive | 
Nc1ccc(S(=O)(=O)Nc2nccs2)cc1 | inactive | 
CC(=O)Nc1ccc(N=Nc2cc(C)ccc2O)cc1 |  | 14.1 µM (active)
Cc1cccc(N(C)C)c1 | inactive | 
c1ccc(-c2ccccc2-c2ccccc2)cc1 |  | 27 µM (active)
FC(F)(F)C(F)(F)C(F)(F)CI | inactive | 

SMILES | outcome | AC50
CCc1ccc(C(c2ccc(CC)cc2)C(Cl)Cl)cc1 |  | 3.55 µM (active)
FC(F)(F)C(F)(F)C(F)(F)C(F)(F)C(F)(F)C(F)(F)C(F)(F)Br | inactive | 
CC(CCl)OP(=O)(OC(C)CCl)OC(C)CCl (stereo not given) |  | 0.801 µM (active)
COC(=O)C1CCC(C(=O)OC)CC1 (stereo not given) | inactive | 
O=C(O)C(F)(OC(F)(F)C(F)(OC(F)(F)C(F)(OC(F)(F)C(F)(F)C(F)(F)F)C(F)(F)F)C(F)(F)F)C(F)(F)F (stereo not given) | inactive | 
C=C(C)C(=O)OCC(F)(F)C(F)(F)C(F)(F)F | inactive | 
FC(F)(F)C(F)(F)C(F)(F)C(F)(F)C(F)(F)C(F)(F)CCS | inactive | 
O=S(=O)(O)c1ccc2ccccc2c1 | inactive | 21 µM (active)
O=C(O)C(F)(F)C(F)(F)C(F)(F)F | inactive | 
Oc1ccc(Nc2ccccc2)cc1 |  | 20.5 µM (active)
C=CC/C=C/C/C=C/C/C=C/C | inactive | 
OCC(F)(F)C(F)(F)C(F)(F)C(F)(F)C(F)(F)C(F)F | inactive | 
CC(C)OC(=O)c1ccccc1C(=O)OC(C)C |  | 5.74 µM (active)
O=C(C=Cc1ccccc1)OCC=Cc1ccccc1 |  | 23.9 µM (active)
O=S(=O)(O)C(F)(F)C(F)(F)C(F)(F)C(F)(F)C(F)(F)C(F)(F)C(F)(F)F | inactive | 33.5 µM (active)
C=CC(=O)OCC(F)(F)C(F)(F)C(F)(F)C(F)(F)COC(=O)C=C | inactive | 
OCC(F)(F)C(F)(F)C(F)(F)C(F)F | inactive | 
c1ccc(B(c2ccccc2)c2ccccc2)cc1 |  | 4.69 µM (active)
